Test [1] deals with MDA-MB-231. Put plainly: cell viability relative to vehicle unstimulated control (fraction); higher = more viable cells. The note with it: pre-treatment time: 18 h then 24 h IFNg/TNF.
Test [2] deals with MDA-MB-231. Put plainly: kynurenine production, fold change vs DMSO IFNg/TNF control; higher = more kynurenine produced (less inhibition). The note with it: pre-treatment time: 18 h then 24 h IFNg/TNF. The method, boiled down:
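In 96-well plates, MDA-MB-231 cells (7 × 10^4/well) were given 24 h to settle, pre-treated for 18 h with each natural product in 0.1% DMSO, and stimulated for 24 h with IFNγ (1 U/ml) and TNF (6.25 ng/ml) at 37°C. Supernatants were processed with trichloroacetic acid and p-dimethylaminobenzaldehyde and read at 492 nm against 0–100 μM standards. In the first screening round, kynurenine production, as fold change over same-plate cytokine-stimulated vehicle wells, was averaged over duplicate plates.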

Counter-ions that a name gives are not always drawn. ± gives the standard deviation of the averaged measurements.
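Wherever cell viability relative to vehicle unstimulated control is given: viability of the cells left after supernatant collection, read with Deep Blue dye added for 4 h, as absorbance at 570 nm minus 600 nm.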

As for `C/C1=C\[C@H]2C(=O)[C@@H](C)C[C@]2(O)C(=O)/C(C)=C/[C@@H]2[C@H](CC1)C2(C)C` [jolkinol C] (compound dose: 10 uM), the cell viability in the test with MDA-MB-231 [1] turned out to be 1.07 ± 0.041. For the same compound, the kynurenine production with MDA-MB-231 [2] turned out to be 0.868 ± 0.087.
The corresponding values for `C[C@@]12CC[C@@H]3[C@@](CC[C@H]4[C@@]3(C)CCC[C@@]4(C)C(=O)O)(CC1=O)C2` [Isosteviol] (compound dose: 10 uM) are 1.02 ± 0.084 and 0.998 ± 0.055.
The corresponding values for `CC(C)=CCC[C@](C)(O[C@@H]1O[C@H](CO[C@@H]2OC[C@@H](O)[C@H](O)[C@H]2O)[C@@H](O)[C@H](O)[C@H]1O)[C@H]1CC[C@]2(C)[C@@H]1[C@H](O)C[C@@H]1[C@@]3(C)CC[C@H](O[C@@H]4O[C@H](CO)[C@@H](O)[C@H](O)[C@H]4O[C@@H]4O[C@H](CO)[C@@H](O)[C@H](O)[C@H]4O)C(C)(C)[C@@H]3CC[C@]12C` [Ginsenoside Rb3] (compound dose: 10 uM) are 1.01 ± 0.015 and 0.73 ± 0.19.
With `C=C(C(=O)O)[C@@H]1CC[C@@H](C)[C@@H]2CCC(C)=C[C@@H]21` [Artemisinic acid] (compound dose: 10 uM), in the test on MDA-MB-231 [1], the cell viability was determined as 1.08 ± 0.11. The kynurenine production in the test with MDA-MB-231 [2] was 0.889 ± 0.031.
In the same order, the values of `C[C@H]1[C@@H](O)O[C@@H]2O[C@@]3(C)CC[C@H]4[C@H](C)CC[C@@H]1[C@@]24OO3` [Dihydroartemisinin] (compound dose: 10 uM) are 0.978 ± 0.069 and 0.688 ± 0.12.
The corresponding values for `CC1=CC[C@@H](C(C)(C)O)CC1` [α-Terpineol] (compound dose: 10 uM) are 1.02 ± 0.059 and 0.896 ± 0.0054.
`CC(=O)O[C@H]1CC/C(C)=C/CC/C(C)=C/C[C@]2(C(C)C)CC[C@@]1(C)O2` [Incensole Acetate] (compound dose: 10 uM): the cell viability in the test on MDA-MB-231 [1] is 1.11 ± 0.01. Further, the kynurenine production in the test on MDA-MB-231 [2] was found to be 0.941 ± 0.18.
As for `CC(=O)O[C@@]1(C)C[C@@H](O)[C@]2(O)C=CO[C@@H](O[C@@H]3O[C@H](CO)[C@@H](O)[C@H](O)[C@H]3O)[C@@H]21` [8-O-Acetylharpagide] (compound dose: 10 uM), in the test on MDA-MB-231 [1], the cell viability worked out at 0.9 ± 0.067. In addition, in the test with MDA-MB-231 [2], the kynurenine production was 0.906 ± 0.076.
`C=C(C)[C@@H]1CC[C@]2(C(=O)O)CC[C@]3(C)[C@H](CC[C@@H]4[C@@]5(C)CC[C@H](O)C(C)(C)[C@@H]5CC[C@]43C)[C@@H]12` [Betulinic acid] (compound dose: 10 uM): in the test on MDA-MB-231 [1], the cell viability was determined as 0.993 ± 0.044. In the test on MDA-MB-231 [2], the kynurenine production was 0.949 ± 0.051.
In the same order, the values of `C=C(C)[C@@H]1CC[C@]2(C(=O)O)CC[C@]3(C)[C@H](CC[C@@H]4[C@@]5(C)CC[C@H](OC(=O)CC(C)(C)C(=O)O)C(C)(C)[C@@H]5CC[C@]43C)[C@@H]12` [Bevirimat] (compound dose: 10 uM) are 1.018 ± 0.0069 and 0.778 ± 0.15.
The corresponding values for `C=C1C(=O)O[C@@H]2C[C@@]3(C)CCCC(=C)[C@@H]3C[C@H]12` [Isoalantolactone] (compound dose: 10 uM) are 0.951 ± 0.082 and 0.255 ± 0.077.
In the same order, the values of `C[C@H]1O[C@@H](O[C@H]2CC[C@@]3(C)[C@@H](CC[C@]4(C)[C@@H]3C=C[C@]35OC[C@@]6(CCC(C)(C)C[C@H]63)[C@H](O)C[C@]54C)[C@]2(C)CO)[C@H](O)[C@@H](O[C@@H]2O[C@H](CO)[C@@H](O)[C@H](O)[C@H]2O)[C@H]1O` [Saikosaponin D] (compound dose: 10 uM) are 0.922 ± 0.044 and 0.603 ± 0.2.
Turning to `CC(CC(=O)C[C@@H](C)[C@H]1CC(=O)[C@@]2(C)C3=C(C(=O)C[C@]12C)[C@@]1(C)CCC(=O)C(C)(C)[C@@H]1C[C@@H]3O)C(=O)O` (stereo partly specified) [Ganoderic acid D] (compound dose: 10 uM), in the test with MDA-MB-231 [1], the cell viability came out at 0.916 ± 0.036. Besides, the kynurenine production in the test on MDA-MB-231 [2] was 0.869 ± 0.11.
In the same order, the values of `C=C1C[C@@]2(O)O[C@@]3(C[C@H]2C(C)C)[C@@H](C)CC[C@@H]13` [Curcumol] (compound dose: 10 uM) are 0.997 ± 0.034 and 0.833 ± 0.1.
The corresponding values for `C[C@H](CC[C@@H](O[C@@H]1O[C@H](CO[C@@H]2O[C@H](CO)[C@@H](O)[C@H](O)[C@H]2O)[C@@H](O)[C@H](O)[C@H]1O[C@@H]1O[C@H](CO)[C@@H](O)[C@H](O)[C@H]1O)C(C)(C)O)[C@H]1CC[C@@]2(C)[C@@H]3CC=C4[C@@H](CC[C@H](O[C@@H]5O[C@H](CO)[C@@H](O)[C@H](O)[C@H]5O)C4(C)C)[C@]3(C)[C@H](O)C[C@]12C` [Siamenoside I] (compound dose: 10 uM) are 1.14 ± 0.34 and 1.1 ± 0.063.
In the same order, the values of `C/C=C(/C)C(=O)O[C@H]1C(C)=C[C@]23C(=O)[C@@H](C=C(CO)[C@@H](O)[C@]12O)[C@H]1[C@@H](C[C@H]3C)C1(C)C` [Ingenol 3-Angelate] (compound dose: 10 uM) are 0.958 ± 0.11 and 0.979 ± 0.16.
`C=C1C(=O)O[C@H]2[C@H]1CC/C(C)=C/CC[C@@]1(C)O[C@@H]21` [Parthenolide] (compound dose: 10 uM): the cell viability in the test with MDA-MB-231 [1] is 0.933 ± 0.034. Further, in the test with MDA-MB-231 [2], the kynurenine production amounted to 0.309 ± 0.064.
The corresponding values for `CC1=C2[C@@H](OC1=O)[C@H](O)[C@]13[C@H]4C[C@@H](C(C)(C)C)[C@]15[C@@H](OC(=O)[C@@H]5O)O[C@@]23C(=O)O4` [Ginkgolide K] (compound dose: 10 uM) are 0.996 ± 0.15 and 0.988 ± 0.29.
In the same order, the values of `CC1(C)[C@@H](O[C@H]2O[C@H](C(=O)O)[C@@H](O)[C@H](O)[C@H]2O[C@@H]2O[C@H](C(=O)O)[C@@H](O)[C@H](O)[C@H]2O)CC[C@]2(C)[C@H]3C(=O)C=C4[C@@H]5C[C@@](C)(C(=O)O)CC[C@]5(C)CC[C@@]4(C)[C@]3(C)CC[C@@H]12` [Dipotassium glycyrrhizinate] (compound dose: 10 uM) are 0.924 ± 0.031 and 0.808 ± 0.21.
The corresponding values for `C[C@H]1[C@H](C)CC[C@]2(C(=O)O)CC[C@]3(C)C(=CC[C@@H]4[C@@]5(C)CC[C@H](O)C(C)(C)[C@@H]5CC[C@]43C)[C@H]12` [Ursolic acid] (compound dose: 10 uM) are 0.973 ± 0.015 and 0.891 ± 0.21.
As to `COC(=O)[C@H]1[C@H]2C[C@@H]3c4[nH]c5cc(OC)ccc5c4CCN3C[C@H]2C[C@@H](OC(=O)c2cc(OC)c(OC)c(OC)c2)[C@@H]1OC` [Reserpine] (compound dose: 10 uM), in the test on MDA-MB-231 [1], the cell viability was 0.954 ± 0.028. Moreover, the kynurenine production in the test on MDA-MB-231 [2] is 1.02 ± 0.067.
The corresponding values for `CC1(C)[C@@H](O[C@H]2O[C@H](C(=O)O)[C@@H](O)[C@H](O)[C@H]2O[C@@H]2O[C@H](C(=O)O)[C@@H](O)[C@H](O)[C@H]2O)CC[C@]2(C)[C@H]3C(=O)C=C4[C@@H]5C[C@@](C)(C(=O)O)CC[C@]5(C)CC[C@@]4(C)[C@]3(C)CC[C@@H]12` [Glycyrrhizic acid] (compound dose: 10 uM) are 1.05 ± 0.075 and 0.842 ± 0.057.
For the compound `CCCCC/C=C/C=C/C(=O)O[C@H]1C(C)=C[C@]23C(=O)[C@@H](C=C(CO)[C@@H](O)[C@]12O)[C@H]1[C@@H](C[C@H]3C)C1(C)C` [3-O-(2'E,4'EDecadienoyl)ingenol] (compound dose: 10 uM), the cell viability with MDA-MB-231 [1] came to 0.9682 ± 0.0024. Moreover, the kynurenine production in the test on MDA-MB-231 [2] was 0.812 ± 0.086.
Turning to `CC1(C)CC[C@]2(C)CC[C@]3(C)C(=CC[C@@H]4[C@@]5(C)CC[C@@H](O)[C@](C)(C(=O)O)[C@@H]5CC[C@]43C)[C@@H]2C1` [alpha-Boswellic acid] (compound dose: 10 uM), the cell viability in the test with MDA-MB-231 [1] worked out at 0.953 ± 0.011. The kynurenine production with MDA-MB-231 [2] turned out to be 0.911 ± 0.028.
The corresponding values for `CC(/C=C/C=C(\C)C(=O)O)=C\C=C\C=C(C)\C=C\C=C(/C)C(=O)O` [Transcrocetin meglumine salt] (compound dose: 10 uM) are 1.02 ± 0.038 and 0.737 ± 0.064.
The corresponding values for `CC1(C)CCC[C@](C)([C@H]2CC[C@]3(C)[C@@H]2[C@H](O)C[C@@H]2[C@@]4(C)CC[C@H](O)C(C)(C)[C@@H]4[C@@H](O)C[C@]23C)O1` [Panaxatriol] (compound dose: 10 uM) are 0.926 ± 0.025 and 0.846 ± 0.073.
The corresponding values for `CC(=O)O[C@H]1/C(CO)=C\C[C@H]2[C@@H](/C=C(/C)C(=O)[C@@]3(OC(C)=O)C[C@H](C)[C@H](OC(=O)c4ccccc4)[C@H]13)C2(C)C` [Euphorbia factor L24] (compound dose: 10 uM) are 1.09 ± 0.022 and 0.911 ± 0.078.
Consider `CC(C)(O)[C@H]1CC[C@@](C)([C@H]2CC[C@]3(C)[C@@H]2[C@H](O)C[C@@H]2[C@@]4(C)CC[C@H](O)C(C)(C)[C@@H]4[C@@H](O[C@@H]4O[C@H](CO)[C@@H](O)[C@H](O)[C@H]4O)C[C@]23C)O1` [Pseudoginsenoside RT5] (compound dose: 10 uM), for which the cell viability with MDA-MB-231 [1] worked out at 0.987 ± 0.016. For the same compound, the kynurenine production in the test on MDA-MB-231 [2] amounted to 0.865 ± 0.21.
In the same order, the values of `CC(C)=CC/C=C(\C)[C@H]1CC[C@]2(C)[C@@H]1[C@H](O)C[C@@H]1[C@@]3(C)CC[C@H](O[C@@H]4O[C@H](CO)[C@@H](O)[C@H](O)[C@H]4O[C@@H]4O[C@H](CO)[C@@H](O)[C@H](O)[C@H]4O)C(C)(C)[C@@H]3CC[C@]12C` [Ginsenoside Rg5] (compound dose: 10 uM) are 0.906 ± 0.032 and 0.876 ± 0.12.
Take `CC1(C)C[C@@H](O)[C@]2(C)CC[C@]3(C)C(=CC[C@@H]4[C@@]5(C)CC[C@H](O)[C@](C)(CO)[C@@H]5CC[C@]43C)[C@@H]2C1` [Soyasapogenol B] (compound dose: 10 uM): in the test with MDA-MB-231 [1], the cell viability was 1.02 ± 0.018. For the same compound, the kynurenine production in the test on MDA-MB-231 [2] turned out to be 0.744 ± 0.025.
The corresponding values for `COC(=O)C1=CC[C@@]23CC[C@@H]([C@@](C)(/C=C/C=C(\C)C(=O)O)OC2=O)[C@@]3(OC(C)=O)CC1` [Pseudolaric Acid B] (compound dose: 10 uM) are 0.898 ± 0.035 and 0.62 ± 0.24.
For the compound `CC(C)=CCC[C@@H](C)CCO` [(R)-Citronellol] (compound dose: 10 uM), the cell viability in the test on MDA-MB-231 [1] stood at 1.029 ± 0.0012. Besides, in the test with MDA-MB-231 [2], the kynurenine production stood at 0.824 ± 0.11.
The corresponding values for `CC(C)=CCC[C@@](C)(O)[C@H]1CC[C@]2(C)[C@@H]1[C@H](O)C[C@@H]1[C@@]3(C)C[C@@H](O)[C@H](O[C@@H]4O[C@H](CO)[C@@H](O)[C@H](O)[C@H]4O[C@@H]4O[C@H](CO)[C@@H](O)[C@H](O)[C@H]4O)C(C)(C)[C@@H]3CC[C@]12C` [Gypenoside LI] (compound dose: 10 uM) are 0.936 ± 0.084 and 0.724 ± 0.1.

These data come from the supplement of paper PMC13094657.
